Results reported in PubChem BioAssay (EPA / NIEHS).
Inconclusive results are not listed. Activity calls are given as the source filed them. How the source made its calls: active means hit-call score of the fitted dose curve at least 0.9, where 1 is the maximum; inconclusive means response in the unintended direction; inactive means score below 0.9.

Tests used:
[1] = biological target: human Matrix Metalloproteinase-3 (MMP3), MMP3 (gene 4314) (UniProt P08254); assay: NVS_ENZ_hMMP3: NovaScreen (NVS) Enzymatic Assay for human Matrix Metalloproteinase-3 (MMP3) (AID 2283185)
Outline: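 Fluorescent substrate turnover by recombinant MMP3 read after 1 h, signal loss scored against DMSO. Compounds first run in duplicate at 25 uM single dose, then actives confirmed by concentration series.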

[2] = biological target: human NIMA (Never In Mitosis Gene A)-Related Kinase 2 (NEK2), NEK2 (gene 4751) (UniProt P51955); assay: NVS_ENZ_hNEK2: NovaScreen (NVS) Enzymatic Assay for human NIMA (Never In Mitosis Gene A)-Related Kinase 2 (NEK2) (AID 2283188)
Experimental: NVS_ENZ_hNEK2 is a biochemical, single-readout assay that uses extracted gene-proteins in a cell-free assay. Measurements were taken 1 hour after chemical dosing in a 384-well plate.NVS_ENZ_hNEK2 is one of one assay component(s) measured or calculated from the NVS_ENZ_hNEK2 assay. It is designed to make measurements of enzyme activity, a form of enzyme reporter, as detected with fluorescence intensity signals by Fluorescence and electrophoretic mobility shift technology.Data from the assay component NVS_ENZ_hNEK2 was analyzed into 1 assay endpoint. This assay endpoint, NVS_ENZ_hNEK2, was analyzed in the positive analysis fitting direction relative to DMSO as the negative control and baseline of activity. Using a type of enzyme reporter, loss-of-signal activity can be used to understand changes in the enzymatic activity as they relate to the gene NEK2. Furthermore, this assay endpoint can be referred to as a primary readout, because this assay has produced multiple assay endpoints where this one serves a enzymatic activity function. To generalize the intended target to other relatable targets, this assay endpoint is annotated to the kinase intended target family, where the subfamily is serine/threonine kinase. […]

[3] = biological target: human Phosphoinositide 3-kinase alpha (PI3Ka), PIK3CA (gene 5290) (UniProt P42336); assay: NVS_ENZ_hPI3Ka: NovaScreen (NVS) Enzymatic Assay for human Phosphoinositide 3-kinase alpha (PI3Ka) (AID 2283196)
Outline: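 Chemicals were first screened at 25 uM in duplicate, then hits were run as concentration series up to 50 uM. Enzyme activity was measured by fluorescence after mobility-shift separation, with loss of signal relative to DMSO taken as activity.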

PPP2CA (gene 5515) = PPP2CA (gene 5515) (UniProt P67775); assay: NVS_ENZ_hPPP2CA: NovaScreen (NVS) Enzymatic Assay for human Protein Phosphatase 2 Aatalytic subunit Alpha (PPP2CA) (AID 2283199)
Outline: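 Cell-free phosphatase activity: fluorescent substrate turnover by recombinant human enzyme, resolved by mobility shift at 1.33 h. Compounds passing the 25 uM duplicate primary screen were rerun in singleton series with a 50 uM top concentration.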

[4] = biological target: Tyrosine-protein phosphatase non-receptor type 11 (Homo sapiens) (UniProt Q06124); assay: NVS_ENZ_hPTPN11: NovaScreen (NVS) Enzymatic Assay for human Protein Tyrosine Phosphatase Non-receptor Type 11 (PTPN11) (AID 2283202)
Experimental: (§1) NVS_ENZ_hPTPN11 is a biochemical, single-readout assay that uses extracted gene-proteins in a cell-free assay. Measurements were taken 0.5 hour after chemical dosing in a 384-well plate.NVS_ENZ_hPTPN11 is one of one assay component(s) measured or calculated from the NVS_ENZ_hPTPN11 assay. It is designed to make measurements of enzyme activity, a form of enzyme reporter, as detected with fluorescence intensity signals by Fluorescence and electrophoretic mobility shift technology.Data from the assay component NVS_ENZ_hPTPN11 was analyzed into 1 assay endpoint. This assay endpoint, NVS_ENZ_hPTPN11, was analyzed in the positive analysis fitting direction relative to DMSO as the negative control and baseline of activity. Using a type of enzyme reporter, loss-of-signal activity can be used to understand changes in the enzymatic activity as they relate to the gene PTPN11. Furthermore, this assay endpoint can be referred to as a primary readout, because this assay has produced multiple assay endpoints where this one serves a enzymatic activity function. To generalize the intended target to other relatable targets, this assay endpoint is annotated to the phosphatase intended target family, where the subfamily is non-receptor tyrosine phosphatase. […]

[5] = biological target: Tyrosine-protein phosphatase non-receptor type 12 (Homo sapiens) (UniProt Q05209); assay: NVS_ENZ_hPTPN12: NovaScreen (NVS) Enzymatic Assay for human Protein Tyrosine Phosphatase Non-receptor Type 12 (PTPN12) (AID 2283204)
Experimental: as §1, with “NVS_ENZ_hPTPN12” for “NVS_ENZ_hPTPN11”, “1.33 hours” for “0.5 hour”, “plate.NVS_ENZ_hPTPN12” for “plate.NVS_ENZ_hPTPN11”, “NVS_ENZ_hPTPN12,” for “NVS_ENZ_hPTPN11,”, “PTPN12.” for “PTPN11.”

[6] = biological target: Tyrosine-protein phosphatase non-receptor type 13 (Homo sapiens) (UniProt Q12923); assay: NVS_ENZ_hPTPN13: NovaScreen (NVS) Enzymatic Assay for human Protein Tyrosine Phosphatase Non-receptor Type 13 (PTPN13) (AID 2283205)
Outline: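 Screened first at a single 25 uM in duplicate; compounds passing the threshold (e.g. 30% inhibition) were rerun in concentration series, top 50 uM. Recombinant enzyme, fluorescent substrate, mobility-shift separation, 0.5 h read. Data fitted as inhibition relative to DMSO.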

[7] = biological target: human Protein Tyrosine Phosphatase Non-receptor Type 4 (PTPN4), PTPN4 (gene 5775) (UniProt P29074); assay: NVS_ENZ_hPTPN4: NovaScreen (NVS) Enzymatic Assay for human Protein Tyrosine Phosphatase Non-receptor Type 4 (PTPN4) (AID 2283208)
Outline: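 Screened in duplicate at 25 uM, with hits then titrated to a top concentration of 50 uM. Recombinant Sf9-derived PTPN4 turnover was read by fluorescence with electrophoretic separation, 1.33 h after compound addition. DMSO served as baseline.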

[8] = biological target: human Protein Tyrosine Phosphatase Non-receptor Type 9 (PTPN9), PTPN9 (gene 5780) (UniProt P43378); assay: NVS_ENZ_hPTPN9: NovaScreen (NVS) Enzymatic Assay for human Protein Tyrosine Phosphatase Non-receptor Type 9 (PTPN9) (AID 2283209)
Outline: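 Sf9-expressed enzyme in a cell-free assay, fluorescence read 1.33 h after dosing with mobility-shift separation of substrate and product. Tested at 25 uM in duplicate, then up to 50 uM; signal loss versus DMSO.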

human NIMA (Never In Mitosis Gene A)-Related Kinase 2 (NEK2), NEK2 (gene 4751), sequence (P51955 whole entry, looked up): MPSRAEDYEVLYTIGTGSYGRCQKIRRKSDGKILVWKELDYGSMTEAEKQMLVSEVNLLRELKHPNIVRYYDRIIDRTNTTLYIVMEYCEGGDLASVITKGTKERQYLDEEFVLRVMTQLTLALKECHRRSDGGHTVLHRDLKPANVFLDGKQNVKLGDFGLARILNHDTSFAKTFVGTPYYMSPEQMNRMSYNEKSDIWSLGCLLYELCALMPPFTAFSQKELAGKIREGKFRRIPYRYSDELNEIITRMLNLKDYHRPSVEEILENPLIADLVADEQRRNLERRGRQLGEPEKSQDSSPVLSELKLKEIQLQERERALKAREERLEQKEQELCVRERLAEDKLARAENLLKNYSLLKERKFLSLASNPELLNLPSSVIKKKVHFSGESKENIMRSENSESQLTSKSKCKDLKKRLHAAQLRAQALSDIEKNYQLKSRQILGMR
human Protein Tyrosine Phosphatase Non-receptor Type 9 (PTPN9), PTPN9 (gene 5780), sequence (P43378 whole entry, looked up): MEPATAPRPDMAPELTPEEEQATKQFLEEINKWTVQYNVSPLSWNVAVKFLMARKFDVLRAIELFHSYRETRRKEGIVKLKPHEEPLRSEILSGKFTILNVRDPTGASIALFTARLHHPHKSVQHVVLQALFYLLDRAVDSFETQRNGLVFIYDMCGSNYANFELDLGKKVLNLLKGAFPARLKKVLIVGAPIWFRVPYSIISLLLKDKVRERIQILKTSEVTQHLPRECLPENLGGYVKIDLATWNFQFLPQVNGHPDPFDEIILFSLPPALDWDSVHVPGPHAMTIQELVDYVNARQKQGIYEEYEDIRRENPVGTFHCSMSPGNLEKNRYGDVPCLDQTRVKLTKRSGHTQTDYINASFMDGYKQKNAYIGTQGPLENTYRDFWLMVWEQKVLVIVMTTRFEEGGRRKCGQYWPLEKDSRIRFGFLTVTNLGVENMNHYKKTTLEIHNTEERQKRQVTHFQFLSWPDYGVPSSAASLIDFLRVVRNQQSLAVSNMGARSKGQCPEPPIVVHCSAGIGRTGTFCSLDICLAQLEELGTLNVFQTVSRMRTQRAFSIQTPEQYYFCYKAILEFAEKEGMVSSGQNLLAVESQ
Tyrosine-protein phosphatase non-receptor type 12 (Homo sapiens), sequence (Q05209 whole entry, looked up): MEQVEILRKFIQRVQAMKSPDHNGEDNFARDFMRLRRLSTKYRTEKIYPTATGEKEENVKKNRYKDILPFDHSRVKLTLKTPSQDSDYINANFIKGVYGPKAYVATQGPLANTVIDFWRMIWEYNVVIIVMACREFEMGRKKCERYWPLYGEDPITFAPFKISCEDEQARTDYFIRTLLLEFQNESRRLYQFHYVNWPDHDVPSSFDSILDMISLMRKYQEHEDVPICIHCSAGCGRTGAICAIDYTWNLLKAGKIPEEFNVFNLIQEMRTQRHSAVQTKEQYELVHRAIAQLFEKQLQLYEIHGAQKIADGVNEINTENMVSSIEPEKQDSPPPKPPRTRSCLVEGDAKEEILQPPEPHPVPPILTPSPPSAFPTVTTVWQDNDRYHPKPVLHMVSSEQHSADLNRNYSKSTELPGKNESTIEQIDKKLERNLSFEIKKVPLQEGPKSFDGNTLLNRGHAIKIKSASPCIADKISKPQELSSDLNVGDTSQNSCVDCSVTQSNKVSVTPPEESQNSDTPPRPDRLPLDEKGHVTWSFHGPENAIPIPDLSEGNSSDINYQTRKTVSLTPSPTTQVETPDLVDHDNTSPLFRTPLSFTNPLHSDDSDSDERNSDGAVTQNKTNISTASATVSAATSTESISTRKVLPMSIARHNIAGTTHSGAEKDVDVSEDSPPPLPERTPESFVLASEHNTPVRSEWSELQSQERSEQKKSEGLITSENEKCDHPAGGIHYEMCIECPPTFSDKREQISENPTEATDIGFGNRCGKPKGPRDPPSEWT
Tyrosine-protein phosphatase non-receptor type 11 (Homo sapiens), sequence (Q06124 whole entry, looked up): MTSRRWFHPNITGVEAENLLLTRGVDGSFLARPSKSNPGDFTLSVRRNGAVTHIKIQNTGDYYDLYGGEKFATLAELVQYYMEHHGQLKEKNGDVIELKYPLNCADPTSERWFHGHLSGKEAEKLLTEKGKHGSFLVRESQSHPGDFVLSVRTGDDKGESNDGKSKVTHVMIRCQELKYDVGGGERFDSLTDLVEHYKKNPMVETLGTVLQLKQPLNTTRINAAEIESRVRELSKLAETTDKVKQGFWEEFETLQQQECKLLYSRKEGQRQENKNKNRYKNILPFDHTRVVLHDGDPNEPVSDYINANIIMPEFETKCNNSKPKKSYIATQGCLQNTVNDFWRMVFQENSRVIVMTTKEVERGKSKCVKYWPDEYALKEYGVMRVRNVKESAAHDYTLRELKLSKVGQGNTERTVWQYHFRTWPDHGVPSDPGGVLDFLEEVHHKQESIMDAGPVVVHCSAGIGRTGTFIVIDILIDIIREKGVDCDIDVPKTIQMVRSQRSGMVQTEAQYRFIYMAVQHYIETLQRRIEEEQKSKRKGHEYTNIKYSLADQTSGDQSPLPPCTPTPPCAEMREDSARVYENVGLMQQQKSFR
human Matrix Metalloproteinase-3 (MMP3), MMP3 (gene 4314), sequence (P08254 whole entry, looked up): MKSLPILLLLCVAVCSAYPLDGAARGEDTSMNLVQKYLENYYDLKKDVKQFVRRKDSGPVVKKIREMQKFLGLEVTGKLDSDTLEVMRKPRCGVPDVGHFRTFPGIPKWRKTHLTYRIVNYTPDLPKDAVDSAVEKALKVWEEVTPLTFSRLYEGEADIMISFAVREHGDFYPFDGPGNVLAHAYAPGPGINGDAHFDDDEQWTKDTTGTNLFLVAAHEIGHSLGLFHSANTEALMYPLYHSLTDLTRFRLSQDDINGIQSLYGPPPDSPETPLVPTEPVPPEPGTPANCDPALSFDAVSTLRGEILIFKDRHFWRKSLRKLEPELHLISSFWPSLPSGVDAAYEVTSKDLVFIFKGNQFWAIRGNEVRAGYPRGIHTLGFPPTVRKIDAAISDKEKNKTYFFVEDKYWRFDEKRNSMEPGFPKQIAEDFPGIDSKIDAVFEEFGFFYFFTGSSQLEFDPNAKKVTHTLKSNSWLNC
PPP2CA (gene 5515), sequence (P67775 whole entry, looked up): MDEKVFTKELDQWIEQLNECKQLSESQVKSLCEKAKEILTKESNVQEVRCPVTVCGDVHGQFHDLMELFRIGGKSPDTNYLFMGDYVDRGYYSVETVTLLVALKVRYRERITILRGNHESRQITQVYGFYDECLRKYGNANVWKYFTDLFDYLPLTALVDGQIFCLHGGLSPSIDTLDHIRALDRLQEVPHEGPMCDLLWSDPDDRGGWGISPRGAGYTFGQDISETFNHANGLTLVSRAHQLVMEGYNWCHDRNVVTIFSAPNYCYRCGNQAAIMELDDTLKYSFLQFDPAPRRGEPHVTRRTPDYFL
human Phosphoinositide 3-kinase alpha (PI3Ka), PIK3CA (gene 5290), sequence (P42336 whole entry, looked up): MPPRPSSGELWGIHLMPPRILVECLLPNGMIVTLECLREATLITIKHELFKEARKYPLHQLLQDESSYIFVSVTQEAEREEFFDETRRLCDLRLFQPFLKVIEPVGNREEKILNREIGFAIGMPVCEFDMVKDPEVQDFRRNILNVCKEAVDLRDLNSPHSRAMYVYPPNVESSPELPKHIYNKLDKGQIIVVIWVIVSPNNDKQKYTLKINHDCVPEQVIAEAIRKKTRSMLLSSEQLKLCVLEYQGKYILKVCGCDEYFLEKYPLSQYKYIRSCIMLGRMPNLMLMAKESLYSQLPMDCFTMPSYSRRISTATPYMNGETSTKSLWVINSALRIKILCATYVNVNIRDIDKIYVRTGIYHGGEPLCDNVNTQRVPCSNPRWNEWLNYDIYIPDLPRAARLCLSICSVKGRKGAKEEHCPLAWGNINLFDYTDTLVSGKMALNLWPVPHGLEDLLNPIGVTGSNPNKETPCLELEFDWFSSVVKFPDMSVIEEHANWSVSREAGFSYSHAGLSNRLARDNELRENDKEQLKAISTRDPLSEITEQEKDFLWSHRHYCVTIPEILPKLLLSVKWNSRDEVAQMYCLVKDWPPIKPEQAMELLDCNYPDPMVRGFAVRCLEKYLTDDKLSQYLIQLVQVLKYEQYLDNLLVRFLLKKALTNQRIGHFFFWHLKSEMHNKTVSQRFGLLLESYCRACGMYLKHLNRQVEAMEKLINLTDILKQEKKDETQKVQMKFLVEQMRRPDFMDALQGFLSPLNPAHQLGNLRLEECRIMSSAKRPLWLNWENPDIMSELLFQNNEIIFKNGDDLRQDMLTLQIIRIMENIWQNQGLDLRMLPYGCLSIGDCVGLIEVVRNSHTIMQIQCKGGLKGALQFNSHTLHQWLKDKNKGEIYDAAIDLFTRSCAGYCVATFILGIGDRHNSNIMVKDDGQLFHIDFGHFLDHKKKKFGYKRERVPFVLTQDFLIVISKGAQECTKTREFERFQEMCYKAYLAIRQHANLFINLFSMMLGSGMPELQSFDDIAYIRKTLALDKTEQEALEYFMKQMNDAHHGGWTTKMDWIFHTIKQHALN

COC(=O)c1c(C(F)F)nc(C(F)(F)F)c(C2=NCCS2)c1CC(C)C
outcome [1]: inactive

COC(=O)N(C(=O)N1CO[C@@]2(C(=O)OC)Cc3cc(Cl)ccc3C2=N1)c1ccc(OC(F)(F)F)cc1
outcome [2]: inactive

Cn1c(-c2ccccc2)cc(-c2ccccc2)[n+]1C
outcome [2]: inactive

O=C(O)c1c(Cl)ccc2cc(Cl)cnc12
outcome [3]: inactive

N#CN=C1SCCN1Cc1ccc(Cl)nc1
outcome (PPP2CA (gene 5515)): inactive

CC(C)N1C(=O)c2ccccc2NS1(=O)=O
outcome [4]: inactive

CCCC(=NOCC)C1=C(O)CC(CC(C)SCC)CC1=O (configuration not stated)
outcome [5]: inactive
outcome [6]: inactive
AC50 [7]: 17.9 µM (active)
AC50 [8]: 42.2 µM (active)

CC(C)=CC1C(C(=O)OCc2coc(Cc3ccccc3)c2)C1(C)C (configuration not stated)
outcome [5]: inactive

O=C1C2CC=CCC2C(=O)N1SC(Cl)(Cl)Cl (configuration not stated)
outcome [8]: inactive
